The results in this text go back to PubChem BioAssay (NCI).

About 83,000 compounds went through this panel and 20% of them were active in at least one assay; those are over-represented in the sample as a whole.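 Cells were grown in 96-well plates and exposed to the test compound at a single concentration for 48 hours; results are reported as percent growth, with values below 10 considered active.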 Active and inactive are the calls of the source.

One experiment concerns HS 578T breast. As to the kind of experiment: NCI-60 one-dose screen, 48 h (100 = growth as untreated, 0 = no growth, -100 = all killed). To be noted: 10 µM unless noted.
`C=CN(C(=O)N1CCN(c2cc3c(cc2F)c(=O)c(C(=O)O)cn3C2CC2)CC1)c1nc(-c2ccc(Cl)cc2)cs1`: the growth is 54.3% (inactive). For the compound `Cc1ccccc1N1CCN(C(=S)c2ccccc2)CC1`, the growth is 106% (inactive). Same read-out and setting: in the case of `COc1ccc(Cl)cc1Nc1nc(C(F)(F)F)ccc1C(=O)N/N=C/c1ccc([N+](=O)[O-])cc1` it was 3.18% (active); in that of `O=C(Nc1nc(Cl)nc(Nc2ccc(N3CCOCC3=O)cc2)n1)c1ccc(Cl)s1`, 89.8% (inactive). As for `COCCOC(C)C(/C=N/NC(N)=S)=N/NC(N)=S` (stereo not drawn), the growth was 83.3% (inactive).

The next experiment relates to NCI/ADR-RES ovarian. The description is as above. Particulars: 10 µM unless noted.
Regarding `CCn1cc(C(=O)O)c(=O)c2cc(F)c(N3CCN(CC(=O)Nc4ccccc4)C(C)C3)c(F)c21` (stereo not drawn), the growth is 96.7% (inactive).

On to `COC1C(O)CC(OC2CC(OC3CC(O[C@@H]4C(=O)c5c(cc6cc(OC7CC(OC8CC(O)C(O)C(C)O8)C(O)C(C)O7)c(C)c(O)c6c5O)CC4[C@H](OC)C(=O)C(C)=O)OC(C)C3O)OC(C)C2O)OC1C` (stereo partly drawn), for which the growth was 18.8% (inactive). On the same count and under the same terms, next, `Cc1ccc(OCCOCCOCCOc2ccc(C)n(O)c2=S)c(=S)n1O`: 16.4% (inactive); `Cn1cc(-c2csc(-c3cn(CCCN4CCOCC4)c4ccc(F)cc34)n2)c2cccnc21`: 53.8% (inactive); `O=C1c2cccnc2C(=O)c2c1c(C(=O)OCCc1ccccn1)c1ccccn21`: -26.4% (active). Take `C#CCOc1cccc(Nc2ncnc3c2ncn3C2CCN(C(=O)CCl)C2)c1` (stereo not drawn): the growth was 15.7% (inactive).

Regarding `O=C(Cn1nc(-c2cccc3ccccc23)ccc1=O)NCc1cccc(Cl)c1`, the growth was 27.1% [50 µM] (inactive).

In the case of `CC1(C)CC[C@]23CC[C@]4(C)[C@H](CC[C@@H]5[C@@]6(C)C/C(=C/O)C(=O)C(C)(C)[C@@H]6CC[C@]54C)[C@H]2[C@H]1OC3`, the growth was 104% (inactive). The same measure, in the same setting: in the case of `Nc1nc(C(=O)N/N=C/c2ccc(F)cc2)nn1-c1ccc(S(N)(=O)=O)cc1` it was 98.3% (inactive); in that of `CN(C)c1ccc(CNCCO)cc1`, 103% (inactive). Same read-out and setting: in the case of `Nc1c(Br)cc2c(c1Br)Cc1cc([N+](=O)[O-])ccc1-2` it was 104% (inactive); in that of `COC(=O)Cn1c2c(c3c(OC)cccc31)C(=O)c1ccccc1-2`, 95.5% (inactive); in that of `O=C(/C=C/c1ccccc1)c1ccc(-n2cc(CN3CCN(c4cc5c(cc4F)c(=O)c(C(=O)O)cn5C4CC4)CC3)nn2)cc1`, 87% (inactive). Same read-out and setting: next, `Cc1cc2oc(/C=C/c3ccccc3)cc(=O)c2c(C)c1Cl`: 97.8% (inactive); `Cc1nc(N/N=C/c2cn(-c3ccccc3)nc2-c2cc3ccccc3oc2=O)sc1N=Nc1ccccc1`: 88% (inactive). Consider `N#Cc1nn(-c2cc(=O)[nH]c3ccc(Br)cc23)c(N)c1C#N`, for which the growth was 102% (inactive). On to `CC(=O)c1c(Nc2cccc(F)c2)[nH]c2c(Cl)cc(Cl)c(Cl)c2c1=O`, for which the growth was 3.89% (active).

With `O=c1cc(CP(=O)(O)O)c2cc(O)c(-c3ccccc3)cc2o1`, the growth is 102% (inactive).

On to `CC(=O)c1sc(-c2ccc(F)cc2)cc1O`, for which the growth is 106% (inactive). With `CC(=O)c1ccc(-n2cc(CN3CCN(c4cc5c(cc4F)c(=O)c(C(=O)O)cn5C4CC4)CC3)nn2)cc1`, the growth is 87.9% (inactive). The same measure, in the same setting: next, `COc1ccc(CN2C(=O)OC(C)(COC(C)=O)C2=O)cc1` (stereo not drawn): 109% (inactive); `O=C1CCCC1[n+]1ccccc1` (stereo not drawn): 103% (inactive); `CN(C)CCC(=O)C1CC1`: 98.3% (inactive).

Take `O=c1oc2c(cnc3ccccc32)cc1-c1cccc(Cl)c1`: the growth is 103% (inactive). On the same count and under the same terms, next, `C/C(=C(\c1ccc(OCCN2CCCCCC2)cc1)c1ccc(OC(=O)c2ccccc2)cc1)c1ccc(Cl)cc1`: 59% (inactive); `Nc1cccc(-c2ccc(COc3ccc(CC4SC(=O)NC4=O)cc3)cc2)c1` (stereo not drawn): 47.1% (inactive); `C=C(C)[C@@H]1CC[C@]2(COC3CCCCO3)CC[C@]3(C)[C@H](CC[C@@H]4[C@@]5(C)C=C(C=O)C(=O)C(C)(C)[C@@H]5CC[C@]43C)[C@@H]12` (stereo partly drawn): 1.89% (active). On the same count and under the same terms, next, `Cc1cc(=O)oc2cc(Oc3nc(Br)cn4c(Br)cnc34)ccc12`: 57.5% (inactive).

Consider `C=CN(C(=O)N1CCN(c2cc3c(cc2F)c(=O)c(C(=O)O)cn3C2CC2)CC1)c1nc(-c2ccc(Cl)cc2)cs1`, for which the growth is 90.6% (inactive). Same read-out and setting: in the case of `Cc1ccccc1N1CCN(C(=S)c2ccccc2)CC1` it was 102% (inactive); in that of `COc1ccc(Cl)cc1Nc1nc(C(F)(F)F)ccc1C(=O)N/N=C/c1ccc([N+](=O)[O-])cc1`, 2.09% (active).

Take `O=C(Nc1nc(Cl)nc(Nc2ccc(N3CCOCC3=O)cc2)n1)c1ccc(Cl)s1`: the growth is 99% (inactive).

With `COCCOC(C)C(/C=N/NC(N)=S)=N/NC(N)=S` (stereo not drawn), the growth is 52.7% (inactive).
